Test results: PubChem BioAssay (EPA / NIEHS)
The source made the active and inactive calls. How the source made its calls: active means hit-call score of the fitted dose curve at least 0.9, where 1 is the maximum; inconclusive means response in the unintended direction; inactive means score below 0.9.

Biological target: Estrogen receptor (Homo sapiens) (UniProt P03372)
Assay: OT_ER_ERaERa_1440: Odyssey Thera (OT) 24-hour HEK293T Protein-Complementation Assay for Estrogen Receptor-alpha/-alpha Homodimer (AID 2283349);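 further: hits raise fluorescence above DMSO for agonists and antagonists alike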
In short: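 HEK293T, stable ERα LBD (aa 310-547) homodimer PCA; 24 h compound exposure; mean fluorescence intensity (nuclear for agonists, nuclear plus cytoplasmic for antagonists) vs vehicle; positive fitting direction, DMSO baseline.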

Chain of Estrogen receptor (Homo sapiens) (P03372 whole entry, looked up): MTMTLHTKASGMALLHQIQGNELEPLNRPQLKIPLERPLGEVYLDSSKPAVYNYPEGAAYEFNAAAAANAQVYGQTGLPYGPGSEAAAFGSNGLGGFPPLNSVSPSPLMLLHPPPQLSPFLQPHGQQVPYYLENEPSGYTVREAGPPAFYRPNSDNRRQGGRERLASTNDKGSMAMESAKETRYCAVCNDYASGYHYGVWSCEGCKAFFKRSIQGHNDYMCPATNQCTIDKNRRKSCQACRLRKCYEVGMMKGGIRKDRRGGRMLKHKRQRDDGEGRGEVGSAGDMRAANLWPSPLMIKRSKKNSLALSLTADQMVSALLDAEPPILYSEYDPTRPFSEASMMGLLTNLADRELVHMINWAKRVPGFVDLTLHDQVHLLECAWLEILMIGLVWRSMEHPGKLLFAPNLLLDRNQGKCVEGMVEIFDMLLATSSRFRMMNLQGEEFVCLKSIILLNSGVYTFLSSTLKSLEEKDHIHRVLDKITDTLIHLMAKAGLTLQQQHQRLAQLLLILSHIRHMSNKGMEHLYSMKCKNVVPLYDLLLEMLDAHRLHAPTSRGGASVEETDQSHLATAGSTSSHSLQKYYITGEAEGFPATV

| SMILES | outcome | AC50 |
| --- | --- | --- |
| O=C(O)CCC(=O)O | inactive | – |
| CCCCCCCO | inactive | – |
| CCC(C)(O)CCCC(C)C (stereo not drawn) | inactive | – |
| O=C(O)c1ccc2c(c1)C(=O)OC2=O | inactive | – |
| Cc1c(C(=O)c2c[nH]n(C)c2=O)ccc(S(C)(=O)=O)c1C1=NOCC1 | inactive | – |
| CCCCCCCCCC(C)=O | inactive | – |
| CCCCc1ccc(Cl)cc1 | inactive | – |
| O=C(Oc1ccccc1)c1ccccc1O | inactive | – |
| CC(C)COC(=O)CC(C(=O)OCC(C)C)S(=O)(=O)O (stereo not drawn) | inactive | – |
| CC(C)(C)N | inactive | – |
| CCCCCCCCCCCC(=O)N(C)CC(=O)O | inactive | – |
| O=C(O)CC(C(=O)O)S(=O)(=O)O (stereo not drawn) | inactive | – |
| C=C[C@@]1(C)CC(=O)[C@]2(O)[C@@]3(C)[C@@H](O)CCC(C)(C)[C@@H]3[C@H](O)[C@H](OC(C)=O)[C@@]2(C)O1 | inactive | – |
| NC(=O)Nc1ccccc1 | inactive | – |
| CCC1COC(=O)O1 (stereo not drawn) | inactive | – |
| O=C(OCCc1ccccc1)c1ccccc1 | inactive | – |
| CCC[Si](OC)(OC)OC | inactive | – |

| SMILES | outcome | AC50 |
| --- | --- | --- |
| COc1cc(O)c(C(=O)c2ccccc2)cc1S(=O)(=O)O | inactive | – |
| CCc1cccc(C)c1N | – | 74.6 µM (active) |
| COc1ccc(C(=O)c2ccccc2)c(O)c1 | – | 66.7 µM (active) |
| CC1=CC=C(C(C)C)CC1 | – | 31.5 µM (active) |
| CCCCCCCCCCCCCC(=O)OC(C)C | inactive | – |
| CCCC=C(C=O)CC | inactive | – |
| C[Si]1(C)O[Si](C)(C)O[Si](C)(C)O[Si](C)(C)O[Si](C)(C)O1 | – | 50 µM (active) |
| Cc1ccc(C)c(OCCCC(C)(C)C(=O)O)c1 | inactive | – |
| CO[Si](C)(C)OC | inactive | – |
| CC1(C)[C@@H]2CC[C@@]1(C)C(=O)C2 | inactive | – |
| CCc1occc(=O)c1O | inactive | – |
| CC(=O)/C=C/C1C(C)=CCCC1(C)C (stereo not drawn) | inactive | – |
| CCCC(CC)c1ccccc1 (stereo not drawn) | inactive | – |
| C=C(C)C1CC=C(C)CC1 (stereo not drawn) | inactive | – |
| CCCCCCOc1ccc(N)cc1 | – | 23.9 µM (active) |
| CC12CCC(CC1)C(C)(C)O2 | inactive | – |
